According to PubChem BioAssay AID1794835 (Parasite Biology Lab, Institute for Biomedicine and …, 2023):
The campaign covered roughly 2,500 compounds. About 45 (2%) were called active. Rule as the data show it: active = inhibition mostly above about 45% (no sharp cut-off); inactive = mostly below about 37%. The entries come from a sample that favours actives as a whole.

Test: anti-Giardia activity of synthetic compounds – Compounds Australia Scaffold Library subset, 24/48 h, primary screen (AID 1794835);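 as to inhibition: 0% = parasite counts in DMSO vehicle wells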
Conditions: Giardia lamblia BRIS/91/HEPU/1279 trophozoite counts, imaging, at 10 µM
[1] = measured here: growth inhibition at 24 h, stronger effect = higher value

O=C(CN1C(=O)CCCc2ccccc21)NCCc1ccco1
inhibition: inactive

CC1CN(C(=O)c2cc(C3CC3)nc3c2cnn3C(C)C)CC(C)O1 (configuration not stated)
inhibition: inactive

Cc1cc(-c2cc(C(=O)Nc3ccc(N4CCN(C)CC4)nc3)c3cnn(C(C)C)c3n2)c(C)o1
inhibition (stronger effect = higher value): 98.2% (active) | inhibition [1]: 95.9%

Cc1cc(-c2cc(C(=O)Nc3c(C)n(C)n(-c4ccccc4)c3=O)c3cnn(C(C)C)c3n2)c(C)o1
outcome: inactive | inhibition [1]: 2%

NC(=O)c1nonc1N
inhibition: inactive

Cc1ccc(CNC(=O)c2cc(-c3ccc(C)c(C)c3)n(C3CCS(=O)(=O)C3)n2)cc1 (configuration not stated)
inhibition: inactive

Cn1cc2c(n1)c(=O)n(Cc1ccccc1)c(=O)n2CC(=O)Nc1cccc(F)c1
inhibition (stronger effect = higher value): 62.8% (active) | inhibition [1]: 30.6%

Cc1nc2c(c(=O)n1CC(=O)Nc1cccc(F)c1)CCN(Cc1ccccc1)C2
outcome: inactive | inhibition [1]: 12%

Cn1cc2c(n1)c(=O)n(Cc1ccccc1)c(=O)n2CC(=O)Nc1ccc2c(c1)OCCO2
inhibition: inactive

Brc1ccc(-c2nc(-c3ccc4c(c3)ncn4C3CCCC3)no2)o1
inhibition: inactive

Cc1ccccc1NC(=O)c1c(C)oc2ncnc(N3CCCCC3)c12
inhibition (stronger effect = higher value): 15.9% (inactive) | inhibition [1]: 14.5%

Cc1ccc(C(=O)N2CCN(S(=O)(=O)N3CCN(C)CC3)CC2)o1
inhibition: inactive

COc1ccc(C(=O)N2c3ccccc3NC(=O)CC2C)cc1OC (configuration not stated)
outcome: inactive | inhibition [1]: 2.2%

N=C1C(=C2Nc3ccccc3S2)CC(=O)N1C1CC1
outcome: inactive | inhibition [1]: 2.5%

COc1ccc(C)cc1N1C(=N)C(=C2Nc3ccccc3S2)C(c2ccccc2)C1=O (configuration not stated)
inhibition (stronger effect = higher value): 96.7% (active) | inhibition [1]: 90.2%

CCN(CC)CCCN1C(=O)C(O)=C(C(=O)c2cc3cccc(OC)c3o2)C1c1ccncc1 (configuration not stated)
inhibition: inactive

CCOc1cc(C)ccc1NC(=O)N1CCC12CCC2
inhibition: inactive

CCn1cc(CN2CCCN(C(=O)c3cc(C4CC4)on3)CC2)cn1
outcome: inactive | inhibition [1]: 1.1%

CN1C(=O)c2cc(NC(=O)c3ccc4c(c3)OCO4)ccc2N2CCN=C12
inhibition (stronger effect = higher value): 31.6% (inactive) | inhibition [1]: 11.7%

Cc1ccc(C(=O)Nc2ccc3c(c2)Oc2ccccc2C(=O)N3C)cc1
inhibition (stronger effect = higher value): 96.8% (active) | inhibition [1]: 90.3%

CCOc1ccc(C(=O)Nc2ccc3c(c2)N(C(C)C)C(=O)c2ccccc2O3)cc1
inhibition (stronger effect = higher value): 33.8% (inactive) | inhibition [1]: 18.7%

O=C(NCc1cccc(F)c1)C1CCCN(c2nc3ccccc3n3cccc23)C1 (configuration not stated)
outcome: inactive | inhibition [1]: 2.2%

CNC(=O)N1C[C@@H](CN(C)C)[C@@H](C2CCN(Cc3ccccn3)CC2)C1
inhibition: inactive

Cc1ccccc1NC(=O)Cn1ccc2sccc2c1=O
inhibition (stronger effect = higher value): 19.9% (inactive)

CCCCNC(=O)Cn1c(=O)c2c(C)cc(C)nc2n(-c2ccccc2)c1=O
inhibition (stronger effect = higher value): 4.4% (inactive)

Cc1ccc(-n2c(=O)c3c(cnn3C)n(CC(=O)Nc3ccccc3C)c2=O)cc1
inhibition (stronger effect = higher value): 76.9% (active) | inhibition [1]: 53.9%

CC(=O)c1ccc(C(=O)N2CC=C(c3ccccc3)CC2)s1
inhibition: inactive

COC(=O)c1ccc(C(=O)N2CCc3sccc3C2)s1
inhibition: inactive

COc1cc(OC)c(C2=CCN(C(=O)c3ccc(C)s3)CC2)c(OC)c1
inhibition (stronger effect = higher value): 59.3% (active) | inhibition [1]: 23.1%

CC(=O)N1c2ccc(S(=O)(=O)N3CCOCC3)cc2CC1C(=O)NCCN1CCOCC1 (configuration not stated)
inhibition: inactive

COc1cc(NS(=O)(=O)c2ccc(C)cc2)cc2sc(NC(=O)c3ccccc3)nc12
inhibition (stronger effect = higher value): 50% (active) | inhibition [1]: 23.6%

COc1ccc(NC(=O)c2cncc(NS(=O)(=O)c3ccc(C)cc3)c2)cc1
inhibition: inactive

CCC(=O)Nc1nc2c(OC)cc(NS(=O)(=O)c3cc(Cl)ccc3OC)cc2s1
inhibition: inactive

COc1ccc(-c2noc(C3CCOCC3)n2)c(OC)c1
inhibition: inactive

Cc1ccc2nc(-c3ccc(C)c(NC(=O)c4cccnc4)c3)[nH]c2c1
inhibition (stronger effect = higher value): 8.2% (inactive) | inhibition [1]: 2.9%

Cc1cnn(CC(C)NCc2nc(-c3ccccn3)no2)c1 (configuration not stated)
inhibition (stronger effect = higher value): 19.9% (inactive)

Cc1ccc(-c2cc(C(=O)NCc3cn(C)nc3C)c3ccccc3n2)cc1C
outcome: inactive | inhibition [1]: 3%

COc1cccc(-n2nnc3c(=O)n(CC(=O)N4CCCC4)cnc32)c1
inhibition: inactive

CCOC(=O)c1ccc(S(=O)(=O)N2CCN(C3CCOC3=O)CC2)o1 (configuration not stated)
inhibition: inactive

O=S(=O)(c1cc(-c2nc(-c3cccc(F)c3)no2)cs1)N1CCCCC1
inhibition: inactive

Cn1nccc1-c1cccc(-c2noc(-c3cccc(F)c3)n2)c1
inhibition (stronger effect = higher value): 64.1% (active) | inhibition [1]: 17.6%

CCN1CCN(c2ccc(-c3nc(-c4cccc(F)c4)no3)cn2)CC1
inhibition (stronger effect = higher value): 48.2% (inactive) | inhibition [1]: 31.4%

O=c1[nH]c(CN2CCC(c3nc4ccccc4o3)CC2)nc2ccsc12
inhibition: inactive

CCOC(=O)c1cccc(Nc2ncccc2S(N)(=O)=O)c1
inhibition (stronger effect = higher value): 35.4% (inactive) | inhibition [1]: 14.6%

CC(C)c1ccc(NC(=O)c2ccc(F)c(S(=O)(=O)N3CCN(c4ccccc4)CC3)c2)cc1
inhibition: inactive

CC(C)c1ccc(Nc2ncccc2S(=O)(=O)N2CCCC2)cc1
inhibition (stronger effect = higher value): 57.5% (active) | inhibition [1]: 27%

CC(=O)Nc1nsc(N2CCCC(C(=O)NCc3ccccc3Cl)C2)n1 (configuration not stated)
inhibition (stronger effect = higher value): 5.9% (inactive) | inhibition [1]: 4.9%

Cc1ccc2nc(-c3ccccc3)c(CN3CCN(C4CCS(=O)(=O)C4)CC3)n2c1 (configuration not stated)
inhibition: inactive

O=S1(=O)CCC(n2cc(-c3cnn(-c4ccccc4)c3)cn2)C1 (configuration not stated)
inhibition (stronger effect = higher value): 66.2% (active) | inhibition [1]: 45.5%

O=C(c1cn2ccccc2n1)N1CCN(C2CCS(=O)(=O)C2)CC1 (configuration not stated)
inhibition: inactive

O=C(c1ccc(F)cc1)N1CCc2[nH]nc(C(=O)N3CCN(c4ccc(F)cc4)CC3)c2C1
inhibition (stronger effect = higher value): 0.9% (inactive) | inhibition [1]: 2.4%

O=C(c1ccc2c(=O)n3c(nc2c1)CCCC3)N1CC=C(c2ccccc2)CC1
inhibition: inactive

COc1ccccc1-c1cc(C(=O)Nc2sc(Nc3ccccc3)nc2C(N)=O)[nH]n1
inhibition (stronger effect = higher value): 11.1% (inactive) | inhibition [1]: 11.2%

Cc1cccc(C)c1NC(=O)c1cc(-c2ccccc2)nc2c1cnn2Cc1cccnc1
inhibition (stronger effect = higher value): 17.5% (inactive)

CN(C)CCn1cc(C(=O)c2cc(Cl)ccc2O)cc1-c1nc2ccccc2c(=O)[nH]1
inhibition (stronger effect = higher value): 85.8% (active) | inhibition [1]: 45%

Cn1cc(C(=O)c2ccccc2O)cc1-c1nc2ccccc2c(=O)[nH]1
inhibition: inactive

CN(C)CCCN1C(=O)C(=O)C(=C(O)c2cc(Cl)ccc2O)C1c1ccco1 (configuration not stated)
inhibition (stronger effect = higher value): 14.6% (inactive)

Cc1noc(-c2nn(C)c3c2CN(S(=O)(=O)Cc2cccc(F)c2)CC3)n1
inhibition (stronger effect = higher value): 14.3% (inactive)

O=C(CCc1ccc(Cl)cc1Cl)N1CCCC(c2ncn[nH]2)C1 (configuration not stated)
inhibition (stronger effect = higher value): 0.4% (inactive)

NC(=O)C1=C(Nc2ccccc2)c2ccccc2S1(=O)=O
inhibition (stronger effect = higher value): 48.5% (active) | inhibition [1]: 12.8%

CCCNC1=C(C(=O)Nc2ccc(F)cc2)S(=O)(=O)c2ccccc21
inhibition (stronger effect = higher value): 46.5% (inactive) | inhibition [1]: 21.9%

CN(C)c1nc(N(C)C)nc(N2CC(=O)N(c3ccc(Cl)c(Cl)c3)C2=N)n1
inhibition (stronger effect = higher value): 16% (inactive) | inhibition [1]: 9.5%
